From PubChem BioAssay AID651673 (Broad Institute, 2012)
The list shows a part of the results. Calls of active or inactive are those of the source.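 The calls were made as follows: active = signal drop giving an AC50 within twice the top valid tested concentration of each sample (actives reach about 35 µM in these data); inactive = activity opposite to expected, plus the rest.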

Test: acridine orange displacement from DNA – biochemical, fluorescence polarization, cherry-pick, artefact control for RAD54 inhibitor project, dose response (AID 651673);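 also: polarization loss reports compound binding to salmon sperm DNA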
Details: 20 min; series mostly up to 35 µM

outcome, inactive:
O=C(NCCCN1CCOCC1)c1cnn2c(-c3ccccc3)cc(-c3ccccc3)nc12, CCN(CC)CCn1c2ccc(Cl)cc2c2nc(C)sc21, Cc1cc2oc3ccc(NCCC4CCCN4C)cc3c(=O)c2cc1C (stereo not drawn), CN1CCN(CCCNC(=O)c2cc3c(=O)oc4ccccc4c3s2)CC1, COc1ccccc1C(=O)C(O)c1ccccc1OC (stereo not drawn), COc1ccc(CCn2c(=N)c(C(=O)NCC3CCCO3)cc3c(=O)n4cccc(C)c4nc32)cc1OC (stereo not drawn), CCOC(=O)C1C(=O)NC(N2CCN(c3ccccc3)CC2)=NC1c1ccco1 (stereo not drawn), CCn1c(=N)c(C(=O)NCCCOC)cc2c(=O)n3cccc(C)c3nc21, c1ccc(-c2nnc(SCc3nc4ccccc4[nH]3)o2)cc1, CCOCCCNC(=S)Nc1ccc2nc(N3CCN(CC)CC3)cc(C)c2c1, CCN(CC)CCCNC(=O)c1cc2c(=O)[nH]c3ccc(C)cc3c2s1, COc1cccc2sc3cc(NCC[C@@H]4CCCN4C)ccc3c(=O)c12, CN(C)CCN(C(=O)CN1C(=O)c2ccccc2C1=O)c1nc2cc3c(cc2s1)OCCO3, CC1CCc2sc3nc(N4CCN(CCO)CC4)n4ncnc4c3c2C1 (stereo not drawn), Cc1cccn2c(=O)c3cc(C#N)c(=O)n(CCCN4CCOCC4)c3nc12, Cc1nc2ccccc2c2oc(C(=O)NCCCN3CCC(C)CC3)cc12, COC(=O)c1c(NC(=O)c2ccc(S(=O)(=O)N3CCOCC3)cc2)sc2c1CCN(C(C)C)C2, COc1ccc(C(=O)Nc2cc(C)c(NC(=O)c3ccccc3OC)cn2)cc1
